From PubChem BioAssay AID1159580 (chemical genetic matrix, 2015)
The campaign covered roughly 5,500 compounds. About 2,000 (36%) were called active. About 18% were inconclusive and are not listed. Rule as the data show it: active = normalized growth mostly below about 0.91 (no sharp cut-off); inconclusive = no clear call, values can overlap the other calls; inactive = mostly above about 0.92. The list shows a part of the results.

Assay: chemical genetic growth profiling, strain panel (AID 1159580);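 also: tested at 20 µM; growth read once vehicle control cultures reached saturation at 30 °C; 1 = growth at the plate median or of vehicle wells; lower values mean less growth of the strain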
Details: S. cerevisiae deletion strains, growth OD

Measured: normalized growth

CC[C@H](C)C(=O)O[C@H]1CCC=C2C=C[C@H](C)[C@H](CC[C@@H]3C[C@@H](O)CC(=O)O3)[C@H]21
inactive: locus YAL040C, strain CLN3, stronger effect = lower value 1.01 | locus YCL061C, strain MRC1 (second series), stronger effect = lower value 0.995 | locus YDR363W, strain ESC2, stronger effect = lower value 1.02 | locus YER002W, strain NOP16, stronger effect = lower value 0.976 | locus YJR075W, strain HOC1, stronger effect = lower value 0.988 | locus YNL128W, strain TEP1, stronger effect = lower value 0.947 | locus YNL175C, strain NOP13, stronger effect = lower value 0.985 | locus YNL197C, strain WHI3, stronger effect = lower value 0.987 | locus YNL224C, strain SQS1, stronger effect = lower value 0.98 | locus YNL322C, strain KRE1, stronger effect = lower value 0.995 | locus YOR083W, strain WHI5 (second series), stronger effect = lower value 0.999 | locus YPL241C, strain CIN2, stronger effect = lower value 0.994
